Bioassay records deposited in PubChem BioAssay by University of Kansas High Throughput Screening Laboratory.
Pf apPOL inh = Pf-apPOL DNA polymerase inhibition. Recombinant Pf-apPOL, molecular beacon fluorescence, 1.5 h. inhibition, % at 10 µM. 210,000 tested, 0.25% active. AID 1794808
mHTT CaM bind = disrupts binding of mutant huntingtin to calmodulin. AlphaScreen His-mHTT/GST-CaM binding, luminescence. 190,000 tested, 3.6% active. inhibition, % at 15 µM. P42858;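 further: 0% = both proteins with DMSO and 100% = one protein alone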
Target sequence (P42858 whole entry, looked up, stated change not applied): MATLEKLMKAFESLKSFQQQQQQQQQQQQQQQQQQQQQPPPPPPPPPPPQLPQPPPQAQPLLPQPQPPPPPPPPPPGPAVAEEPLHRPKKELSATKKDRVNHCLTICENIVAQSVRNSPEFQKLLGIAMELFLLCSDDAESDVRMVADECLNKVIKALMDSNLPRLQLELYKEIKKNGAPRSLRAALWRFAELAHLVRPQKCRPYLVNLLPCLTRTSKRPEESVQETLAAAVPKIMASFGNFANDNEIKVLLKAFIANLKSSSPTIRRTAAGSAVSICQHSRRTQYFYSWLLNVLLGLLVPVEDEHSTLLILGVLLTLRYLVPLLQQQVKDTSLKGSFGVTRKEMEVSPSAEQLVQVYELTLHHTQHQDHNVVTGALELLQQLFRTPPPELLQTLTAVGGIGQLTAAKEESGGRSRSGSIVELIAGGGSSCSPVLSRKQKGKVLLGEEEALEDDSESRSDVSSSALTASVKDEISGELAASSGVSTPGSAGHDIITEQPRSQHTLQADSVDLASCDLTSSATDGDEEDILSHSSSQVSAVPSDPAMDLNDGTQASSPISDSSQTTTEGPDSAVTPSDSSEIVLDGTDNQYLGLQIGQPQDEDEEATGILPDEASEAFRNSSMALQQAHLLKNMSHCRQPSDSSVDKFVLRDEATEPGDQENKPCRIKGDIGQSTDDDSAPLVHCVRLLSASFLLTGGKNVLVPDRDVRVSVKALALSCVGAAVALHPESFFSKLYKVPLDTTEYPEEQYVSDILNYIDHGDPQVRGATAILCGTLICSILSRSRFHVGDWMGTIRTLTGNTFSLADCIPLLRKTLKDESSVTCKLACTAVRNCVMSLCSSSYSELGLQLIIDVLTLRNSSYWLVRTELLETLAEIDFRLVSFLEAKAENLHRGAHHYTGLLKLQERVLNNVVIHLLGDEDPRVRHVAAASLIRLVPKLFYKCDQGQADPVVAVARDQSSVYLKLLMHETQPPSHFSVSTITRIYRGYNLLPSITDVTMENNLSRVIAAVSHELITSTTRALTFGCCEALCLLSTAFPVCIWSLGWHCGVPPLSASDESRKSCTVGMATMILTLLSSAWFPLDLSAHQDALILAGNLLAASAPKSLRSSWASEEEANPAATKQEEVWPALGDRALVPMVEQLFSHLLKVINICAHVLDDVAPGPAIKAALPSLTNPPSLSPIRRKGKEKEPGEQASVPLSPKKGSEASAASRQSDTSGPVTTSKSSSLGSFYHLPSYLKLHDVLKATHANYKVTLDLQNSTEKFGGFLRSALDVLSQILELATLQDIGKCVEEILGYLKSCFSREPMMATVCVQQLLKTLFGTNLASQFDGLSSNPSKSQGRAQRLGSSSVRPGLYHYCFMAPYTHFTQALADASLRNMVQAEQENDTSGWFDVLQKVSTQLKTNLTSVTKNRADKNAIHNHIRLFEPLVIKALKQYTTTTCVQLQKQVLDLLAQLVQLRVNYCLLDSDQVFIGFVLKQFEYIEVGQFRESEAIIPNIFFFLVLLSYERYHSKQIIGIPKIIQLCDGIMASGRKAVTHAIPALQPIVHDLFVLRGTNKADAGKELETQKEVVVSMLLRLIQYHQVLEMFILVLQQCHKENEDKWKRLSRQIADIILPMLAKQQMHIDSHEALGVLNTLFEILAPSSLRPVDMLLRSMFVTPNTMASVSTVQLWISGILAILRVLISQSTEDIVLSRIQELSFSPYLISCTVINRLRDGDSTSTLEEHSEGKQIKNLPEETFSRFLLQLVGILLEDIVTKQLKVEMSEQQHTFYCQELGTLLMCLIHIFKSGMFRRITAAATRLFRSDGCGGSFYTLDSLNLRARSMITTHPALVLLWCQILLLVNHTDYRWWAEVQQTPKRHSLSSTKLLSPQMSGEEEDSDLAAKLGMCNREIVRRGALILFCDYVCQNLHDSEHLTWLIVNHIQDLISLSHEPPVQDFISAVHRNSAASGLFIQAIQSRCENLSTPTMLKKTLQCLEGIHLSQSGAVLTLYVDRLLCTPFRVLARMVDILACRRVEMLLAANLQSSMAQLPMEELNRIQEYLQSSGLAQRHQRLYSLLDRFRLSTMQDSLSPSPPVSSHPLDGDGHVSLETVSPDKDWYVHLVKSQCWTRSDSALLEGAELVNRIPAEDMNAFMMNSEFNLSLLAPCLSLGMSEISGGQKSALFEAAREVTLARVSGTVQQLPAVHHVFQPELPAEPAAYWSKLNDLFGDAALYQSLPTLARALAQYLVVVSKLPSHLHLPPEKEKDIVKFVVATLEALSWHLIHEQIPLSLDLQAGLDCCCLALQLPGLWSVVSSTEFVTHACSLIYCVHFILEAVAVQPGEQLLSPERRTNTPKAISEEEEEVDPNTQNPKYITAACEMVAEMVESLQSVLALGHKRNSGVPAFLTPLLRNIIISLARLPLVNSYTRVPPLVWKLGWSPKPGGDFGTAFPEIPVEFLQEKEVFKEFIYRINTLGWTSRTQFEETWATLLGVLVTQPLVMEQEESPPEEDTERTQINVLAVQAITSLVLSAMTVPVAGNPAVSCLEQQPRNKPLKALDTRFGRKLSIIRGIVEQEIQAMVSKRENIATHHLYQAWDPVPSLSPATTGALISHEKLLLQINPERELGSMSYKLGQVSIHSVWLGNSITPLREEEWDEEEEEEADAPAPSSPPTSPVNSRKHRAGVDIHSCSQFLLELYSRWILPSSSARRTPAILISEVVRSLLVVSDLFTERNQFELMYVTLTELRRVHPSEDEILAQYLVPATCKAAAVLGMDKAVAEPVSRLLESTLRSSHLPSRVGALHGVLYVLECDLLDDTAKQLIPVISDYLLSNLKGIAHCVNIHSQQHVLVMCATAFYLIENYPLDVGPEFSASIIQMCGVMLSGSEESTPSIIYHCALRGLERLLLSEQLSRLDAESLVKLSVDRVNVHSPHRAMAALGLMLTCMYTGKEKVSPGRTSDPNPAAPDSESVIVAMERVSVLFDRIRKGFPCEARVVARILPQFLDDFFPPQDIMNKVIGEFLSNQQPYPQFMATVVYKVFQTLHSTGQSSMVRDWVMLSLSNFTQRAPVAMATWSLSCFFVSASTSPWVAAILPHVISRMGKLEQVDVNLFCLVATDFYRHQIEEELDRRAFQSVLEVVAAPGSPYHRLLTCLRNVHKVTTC
Active calls of the source: *. This excerpt belongs to a sample that is enriched for hits. No stated cut-off is given here; in the data, active means inhibition above about 50%; inactive means the rest.

`N#CC1=C(N)OC(c2ccccc2)=C(n2cncn2)C1c1ccc(Br)cc1` (configuration not stated) gave Pf apPOL inh 9 and mHTT CaM bind 57*.
For CCN1c2cc(C)ccc2-n2cccc2C12CCN(C(=O)Nc1cccc(C)c1)CC2 the results were Pf apPOL inh 5 and mHTT CaM bind 66*.
`CC1CCCN(c2cc(C(=O)NC(C)C(C)(C)C)c3ccccc3n2)C1` (configuration not stated) gave Pf apPOL inh -4 and mHTT CaM bind -17.
Screening Cc1ccccc1-c1nc(C2CCN(S(=O)(=O)c3ccccc3F)CC2)no1 returned Pf apPOL inh -4 and mHTT CaM bind -10.
For CCOC1=NN(c2ccc([N+](=O)[O-])cc2)C(=O)/C1=C/c1ccccc1Cl the results were Pf apPOL inh -6 and mHTT CaM bind 79*.
`Cc1ccc(NC(=O)C2CC(=O)N(CCc3c[nH]c4ccc(Cl)cc34)C2)cc1` (configuration not stated) gave Pf apPOL inh 2 and mHTT CaM bind 62*.
For COc1ccccc1N=Cc1c(C)[nH]n(-c2ccccc2)c1=O the results were Pf apPOL inh -5 and mHTT CaM bind 41.
Screening COc1ccc(-c2ccc(N3C(c4ccsc4)=Cc4ccc(F)cc4C3c3c[nH]c4ccccc34)cc2)cc1 (configuration not stated) returned Pf apPOL inh -4 and mHTT CaM bind 82*.
`COc1cc(/C=C2/C(=O)N(c3ccccc3)N=C2C)cc([N+](=O)[O-])c1O` gave Pf apPOL inh 1 and mHTT CaM bind 57*.
For CC(C)(C)c1cc(CCC(=O)NNC(=S)NC(=O)c2ccccc2)cc(C(C)(C)C)c1O the results were Pf apPOL inh -271 and mHTT CaM bind 58*.
N#Cc1c(-c2ccccc2)cc(-c2ccc(F)cc2)nc1F was read as mHTT CaM bind 0.
O=C(O)CCCN1C(=O)C(=CC=Cc2ccccc2)SC1=S was read as Pf apPOL inh -75 and mHTT CaM bind 25.
For O=C(C1CCN(c2nc3ccc(-c4cccc(F)c4)nc3s2)CC1)N1CCOCC1 the results were Pf apPOL inh -3 and mHTT CaM bind 1.
`CC(C)(C)C1CCc2c(sc3nn[nH]c(=O)c23)C1` (configuration not stated) gave mHTT CaM bind 0.
Screening O=C(NCc1ccccc1)c1cnn2c3c(cnc12)CCCCCC3 returned Pf apPOL inh 1 and mHTT CaM bind -2.
Cn1c(=O)c2c(NCc3ccccc3)cc(=O)n(C)c2n(C)c1=O was read as Pf apPOL inh 48.
`O=C(Nc1nc(-c2ccc(F)cc2F)cs1)c1c(F)cccc1F` gave Pf apPOL inh 1 and mHTT CaM bind -7.
Screening CCC(=O)Nc1nc(-c2ccc(F)cc2)cs1 returned Pf apPOL inh -6 and mHTT CaM bind -6.
`COc1ccc(N2CC(c3nnc(NC(=O)c4ccccc4)o3)CC2=O)cc1` (configuration not stated) gave Pf apPOL inh 1 and mHTT CaM bind 19.
`C=CCN1C(=O)C(O)(CC(=O)c2ccc([N+](=O)[O-])cc2)c2ccccc21` (configuration not stated) gave Pf apPOL inh -4 and mHTT CaM bind 16.
Screening COc1ccccc1Nc1nc(-c2c(C)nc3sccn23)cs1 returned Pf apPOL inh -4 and mHTT CaM bind 80*.
For CCOc1ccccc1CN1CCc2nc(N3CCN(c4ncccn4)CC3)ncc2C1 the results were Pf apPOL inh -4 and mHTT CaM bind 100*.
CCCNC(=O)c1ccc2ncc3c(=O)n(-c4ccc(F)cc4)[nH]c3c2c1 was read as Pf apPOL inh 0 and mHTT CaM bind 12.
Screening COc1ccc(-c2nc3ccc(C)cn3c2NC(=O)C2CCCCC2)cc1 returned Pf apPOL inh 0 and mHTT CaM bind 40.
Screening Cc1ccc(O)c(NC(=O)CSc2n[nH]c(C)c2[N+](=O)[O-])c1 returned Pf apPOL inh 11 and mHTT CaM bind 13.
`CCN(CCCNC(=O)C1CC(=O)N(CCc2ccccc2)C1)c1cccc(C)c1` (configuration not stated) gave Pf apPOL inh 0 and mHTT CaM bind 25.
For O=C(Cc1ccc([N+](=O)[O-])cc1)Nc1ccc(Nc2ccccc2)cc1 the results were Pf apPOL inh -6 and mHTT CaM bind 31.
O=C(NCCN1CCCCCC1)c1ccc2c(c1)NC(=O)C1CCCCN21 (configuration not stated) was read as Pf apPOL inh 1 and mHTT CaM bind 11.
COCCCNc1nc(-c2ccc(C(C)(C)C)cc2)nc2ccccc12 was read as Pf apPOL inh -5 and mHTT CaM bind -8.
O=C(Nc1cccn2c(C3CCC3)nnc12)C1CCCO1 (configuration not stated) was read as Pf apPOL inh -2 and mHTT CaM bind -1.
Screening CN1c2ccccc2C(C)(C)C12C=Cc1cc(Br)cc([N+](=O)[O-])c1O2 (configuration not stated) returned Pf apPOL inh -499.
